# Source: PubChem
# GLD-1 RNA inh: GLD-1/TGE RNA complex disruptors, primary screen, biochemical, fluorescence polarization. Female germline-specific tumor suppressor gld-1 (Caenorhabditis elegans), Q17339. purified GLD-1 + fluorescein TGE RNA. inhibition, % at 5.96 µM. 320,000 tested, 0.44% active. AID 2280, 2010;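 active = percent inhibition above a per-plate cutoff, the plate mean of test compounds plus 3 SD, cut at about 30% in these data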;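 note: 0% = DMSO wells with GLD-1 and probe and 100% = wells lacking GLD-1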
# Target sequence (Q17339 whole entry, looked up): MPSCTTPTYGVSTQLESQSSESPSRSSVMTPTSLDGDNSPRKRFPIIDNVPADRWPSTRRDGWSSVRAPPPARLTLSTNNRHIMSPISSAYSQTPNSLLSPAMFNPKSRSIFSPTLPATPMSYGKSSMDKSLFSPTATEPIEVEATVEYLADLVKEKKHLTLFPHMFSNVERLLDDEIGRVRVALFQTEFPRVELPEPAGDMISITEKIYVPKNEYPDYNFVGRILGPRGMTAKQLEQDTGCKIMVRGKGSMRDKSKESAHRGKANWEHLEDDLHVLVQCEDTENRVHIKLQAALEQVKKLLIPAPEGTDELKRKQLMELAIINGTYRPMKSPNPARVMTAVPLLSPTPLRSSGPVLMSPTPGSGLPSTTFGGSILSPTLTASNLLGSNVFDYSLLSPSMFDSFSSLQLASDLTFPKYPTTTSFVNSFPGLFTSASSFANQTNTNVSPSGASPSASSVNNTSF
# Mcl-1 Bim block: inhibitors of Bim peptide binding to Mcl-1, primary screen, biochemical, bead-based flow cytometry, multiplex; 190,000 tested, 0.1% active; AID 1009, 2008; inhibition, % at 10 µM; Bim peptide-Mcl-1 binding; Induced myeloid leukemia cell differentiation protein Mcl-1 (Homo sapiens), Q07820; in the data active = inhibition above about 40%;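 note: 0% = no compound tracer wells and 100% = peptide blocker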
# Mcl1 Bid PPI: Mcl-1/Bid binding inhibitors, primary screen, biochemical, TR-FRET, 1536-well. Induced myeloid leukemia cell differentiation protein Mcl-1 (Homo sapiens), Q07820. TR-FRET Mcl-1/Bid-Dy647 peptide binding. inhibition, % at 21.7 µM. 220,000 tested, 0.97% active. AID 1021, 2008;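 active = compounds that cut the binding signal by more than half at the single screening dose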;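 note: His-tagged Mcl-1 with europium anti-His antibody binding Bid BH3 peptide; 0% = Mcl-1 plus peptide wells and 100% = peptide-only wells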
# Mcl1 Noxa PPI: Mcl-1/Noxa binding inhibitors, primary screen, biochemical, TR-FRET, 1536-well | Induced myeloid leukemia cell differentiation protein Mcl-1 (Homo sapiens), Q07820 | TR-FRET Mcl-1/Noxa peptide binding, 2 h | inhibition, % at 21.7 µM | 220,000 tested, 1.5% active | AID 1022, 2008;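 active = compounds that cut the protein-peptide binding signal by more than 50% relative to plate controls in a single-dose test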;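 note: His-tagged Mcl-1 with rhodamine Noxa BH3 peptide and terbium anti-His antibody; 0% = Mcl-1 plus Noxa peptide wells and 100% = peptide-only wells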
# Bcl-xL primary: inhibitors of human Bcl-xL, primary screen, biochemical, fluorescence polarization, HTS; Bcl-2-like protein 1 (Homo sapiens), Q07817; GST-Bcl-xL / FITC-Bim BH3 peptide fluorescence polarization; inhibition, % at 10.9 µM; 320,000 tested, 0.7% active; AID 2129, 2009;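 active = inhibition above the mean of all tested compounds plus 3 SD, cutoff set per campaign, cut at about 30% in these data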;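 note: 0% = DMSO wells and 100% = unlabeled Bim-BH3 peptide competitor; inhibitors lower millipolarization by displacing the labeled peptide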
# MCL1-BIM inh: inhibitors of MCL1 binding to BIM-BH3, primary screen, biochemical, fluorescence polarization; AID 2057, 2009; GST-MCL1 / FITC-Bim-BH3 fluorescence polarization; inhibition, % at 10.9 µM; 320,000 tested, 0.68% active; Induced myeloid leukemia cell differentiation protein Mcl-1 (Homo sapiens), Q07820;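 active = inhibition above the mean inhibition of all tested compounds plus 3 SD, set per campaign, cut at about 40% in these data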;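 note: 0% = DMSO wells and 100% = unlabeled Bim-BH3 peptide control; higher means more loss of mP so more displacement of Bim peptide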
# * hit, by the source's call; . = not tested or not shown. Compounds with a hit are over-represented: about 2.3% of the library has one in this group of screens.
SMILES,GLD-1 RNA inh,Mcl-1 Bim block,Mcl1 Bid PPI,Mcl1 Noxa PPI,Bcl-xL primary,MCL1-BIM inh
C=CCN1N=C(c2ccc(NC(=O)c3ccccc3)cc2)CSC1=O,3,-1,-12,26,6,-1
FC(F)(F)c1ccncc1-c1nnnn1-c1ccc(Cl)cc1,-1,.,69*,-9,4,8
Cc1cc2c(cc1S(=O)(=O)N1CCN(c3cccc(C)c3C)CC1)OCCN2C,8,.,.,.,1,8
Cc1ccc(S(=O)(=O)N2CCN(C3CCC(c4ccccc4)CC3)CC2)cc1 (centres undefined),2,-2,-16,10,-2,-1
CN(C)c1ccc(NS(=O)(=O)c2cc(Cl)ccc2Cl)cc1,1,-4,-51,69*,14,20
CC(C)(C)c1ccc(NC(=O)N2CCCN(c3ccc([N+](=O)[O-])cn3)CC2)cc1,10,.,7,0,5,1
O=C(CC1SC(N2CCCCC2)=NC1=O)Nc1cccc(C(=O)Nc2ncccc2O)c1 (centres undefined),5,.,.,.,2,1
Cc1cccc2nc(CSc3nc4ccc([N+](=O)[O-])cc4[nH]3)c(Br)n12,-3,-4,-41,60*,-12,-5
COc1ccc(CNCC(=O)Nc2sccc2C#N)cc1,-2,-4,28,53*,-2,-1
CC1CCN(Cc2c(C(=O)N3CCc4ccccc4C3)nc3ccc(Cl)cn23)CC1,17,.,.,.,13,13
COc1ccc(/C=N/Nc2ncnc3sc4c(c23)CCCC4)cc1OC,-10,0,-2,21,0,1
CC1(C)CC(=O)C(C(c2cccnc2)C2C(=O)CC(C)(C)CC2=O)C(=O)C1,-7,-30,69*,-5,8,10
N#Cc1nc(Cc2cccc3ccccc23)oc1N1CCC(C(N)=O)CC1,0,-3,-19,9,33*,5
COc1cccc2c1C(=O)c1c(O)c3c(c(O)c1C2=O)C[C@@](O)(C(C)=O)C[C@@H]3O[C@H]1C[C@H](N)[C@H](O)[C@H](C)O1,.,3,-6,-3,.,.
Cc1cc(NC(=O)CSCC(=O)N2CCN(c3ccccc3)CC2)no1,5,.,.,.,.,.
COCCN1C(=O)C(=O)/C(=C(/O)c2ccc(S(=O)(=O)N3CCOCC3)cc2)C1c1cccc(Cl)c1 (centres undefined),2,.,66*,40,0,-3
N=C1/C(=C/c2ccc(OC(=O)c3ccco3)cc2)C(=O)N=C2SC=CN12,-1,-4,10,46,0,-5
Cc1cccn2c(=O)c(C=O)c(Cl)nc12,14,.,51*,-7,27,24
CCCCNC(=O)N1CCCN(c2ccc(C#N)cn2)CC1,-3,.,.,.,3,10
C=C(C)C(=O)Nc1cccc(C2=NOC3(C2)C[C@H](C(N)=O)N(C(=O)COc2ccc(Cl)cc2)C3)c1 (some centres undefined),0,.,-129,69*,2,12
O=C(CN1CCN(c2ccc(O)cc2)CC1)Nc1cc(S(=O)(=O)N2CCCC2)ccc1Cl,2,-1,-91,57*,30,22
O=c1c2ccccc2sc2nc(C3CCCCC3)n(Cc3ccco3)c(=O)c12,.,4,67*,-30,.,.
Cc1nn(-c2ccc(N3CCOCC3)nn2)c(C)c1CCC(=O)NCc1ccccc1F,0,.,.,.,5,2
O=C(O)c1ccc(-c2ccc(/C=C3\NC(=O)N(Cc4ccc(Cl)cc4)C3=O)o2)cc1,.,.,-33,61*,.,.
COc1cc(O)oc1C=Nc1ccc(C(F)(F)F)cc1,0,-2,-46,64*,1,-5
SMILES,GLD-1 RNA inh,Mcl-1 Bim block,Mcl1 Bid PPI,Mcl1 Noxa PPI,Bcl-xL primary,MCL1-BIM inh
Cc1csc(=O)n1CCC(=O)OCC(=O)c1ccc(Br)cc1,4,.,.,.,0,0
COc1cccc(N2CCN(C(=O)c3cc4c(=O)n(Cc5ccccc5)ccc4nc3C)CC2)c1,-17,.,.,.,-3,-11
O=C(COc1ccc2ccccc2c1)NNC(=O)c1ccc([N+](=O)[O-])cc1,-1,-3,12,82*,5,-4
COc1ccc(N2CS(=O)CC2=O)cc1 (centres undefined),-3,3,-31,-1,0,8
COCCn1c(=N)c(C(=O)NCc2ccco2)cc2c(=O)n3cc(C)ccc3nc21,56*,1,-29,9,72*,69*
O=C(CSc1nnc(-c2ccco2)o1)c1ccc[nH]1,8,-23,-25,56*,5,8
O=C(CN1CCN(S(=O)(=O)c2ccccc2F)CC1)NCC1(N2CCOCC2)CCCCC1,-6,.,.,.,-7,-4
O=C(Cc1sc(-c2ccccc2Cl)nc1-c1ccccc1)Nc1ccccc1,5,6,84*,-29,1,1
CCOc1ccccc1N1CCN(CC(=O)Nc2cc(C)on2)CC1,9,0,-20,8,2,10
Cc1ccc(/C=C2/Sc3ccc(C(=O)N4CCN(C)CC4)cc3NC2=O)cc1,17,.,.,.,37*,34
COc1ccccc1CNC(=O)c1cnccn1,10,2,-53,68*,7,18
CN(C)c1ccc(NC(=O)CSc2nc(N)c(C(=O)Nc3ccc(N(C)C)cc3)s2)cc1,-7,1,-41,73*,9,9
CN1CCC23c4ccccc4NC1C21CCN(C)C3Nc2ccccc21,9,.,.,.,2,-1
COc1ccc(-c2nn(-c3ccccc3)cc2/C=C(\CC(=O)O)c2nc3ccccc3s2)cc1OC,-7,0,-26,12,3,0
CCSc1nc2ccccc2n1C(=O)/C=C\c1ccc(OC)c(OC)c1,-5,-2,-25,62*,6,1
Cc1cc2nc3ccc(=[N+](C)C)cc-3sc2cc1N,.,.,-76,51*,.,.
COc1cc2c(cc1NC(=O)CSc1ccccc1)oc1ccccc12,0,5,-6,7,4,4
Cc1ccc(N2NC(=O)/C(=C\c3cc4c(cc3[N+](=O)[O-])OCO4)C2=O)cc1C,4,1,5,100*,10,16
Cc1ccc(O)c(N=Nc2nccs2)c1,0,.,.,.,-1,2
Cn1nc(-c2ccccc2)cc1NS(=O)(=O)c1ccccc1,-4,.,-4,-2,6,-4
